According to PubChem BioAssay AID1851 (National Center for Advancing Translational Sciences (NCATS), 2009):
Among all 16,000 compounds or so, about 4,000 (25%) were called active. Another 26% or so got no clear call; they are omitted. These entries were drawn from the full list. A structure can be active in one record and inactive in another. Values without a mark were called inactive. The call rests on the fitted dose curve; in most records, active means well fitted curve in the direction sought with a large enough effect; inconclusive means small, poorly fitted or top-dose-only effect, or effect the other way; inactive means no such curve, though single readings can be large or run the other way.

Biological target: Cytochrome P450 2C9 (Homo sapiens) (UniProt P11712)
Sequence (P11712 whole entry, looked up): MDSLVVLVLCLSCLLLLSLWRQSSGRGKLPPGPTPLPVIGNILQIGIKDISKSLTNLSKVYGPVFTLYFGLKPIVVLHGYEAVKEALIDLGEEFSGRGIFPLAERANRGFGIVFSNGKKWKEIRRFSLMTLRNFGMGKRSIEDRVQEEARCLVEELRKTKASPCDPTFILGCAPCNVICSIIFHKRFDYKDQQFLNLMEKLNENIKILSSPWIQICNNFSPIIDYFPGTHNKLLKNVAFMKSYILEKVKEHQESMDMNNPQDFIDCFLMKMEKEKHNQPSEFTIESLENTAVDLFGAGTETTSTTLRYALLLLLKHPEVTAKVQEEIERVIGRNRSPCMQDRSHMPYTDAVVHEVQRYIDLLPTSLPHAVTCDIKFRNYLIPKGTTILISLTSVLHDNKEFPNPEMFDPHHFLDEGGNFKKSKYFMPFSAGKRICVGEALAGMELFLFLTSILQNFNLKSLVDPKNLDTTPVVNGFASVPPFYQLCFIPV
Assay: Cytochrome panel assay with activity outcomes
Conditions: recombinant CYP, pro-luciferin dealkylation, luminescence, p450-cyp2c9; series mostly up to 57.1 µM; activity, negative = inhibition: at the top concentration
On the % scale 0 is the no-effect control and ±100 the full control effect.

SMILES | activity, negative = inhibition | AC50
COCCn1c(SCc2nc3sc(C(=O)OC)c(C)c3c(=O)[nH]2)nc2ccccc21 |  | 0.891 µM (active)
Cc1sc2c(c1C)C(c1ccc(C(C)(C)C)cc1)=NCC(=O)N2CC(=O)Nc1nccs1 |  | 12.6 µM (active)
c1ccc2c(c1)-c1ccccc1C2N1CC2CCC(CC2)C1 | -14.3% [at 11.4 µM] | 
C[C@@H]1O[C@H](O[C@@H]2CC[C@@]3(C=O)[C@H]4CC[C@@]5(C)[C@@H](C6=CC(=O)OC6)CC[C@@]5(O)[C@@H]4CC[C@]3(O)C2)C[C@H](O)[C@@H]1O | -13.8% [at 25.6 µM] | 
CNCCc1c[nH]c2ccc(O)cc12 | -5.29% | 
CP(=O)(O)C1=CCNCC1 | inactive | 
C[C@@]12CC[C@H](O[C@@H]3O[C@H](CO)[C@@H](O)[C@H](O)[C@@H]3O)C[C@@H]1CC[C@H]1[C@H]2CC[C@@]2(C)[C@@H](C3=CCOC3=O)CC[C@]12O | 2% [at 11.4 µM] | 
CCCCn1c(O)c(C(CC)=NCc2ccc(F)cc2)c(=O)[nH]c1=O |  | 3.55 µM (active)
CCOC(=O)c1ncn2c1CN(C)C(=O)c1cc(F)ccc1-2 | 0.585% | 
COC(=O)[C@@H]1[C@@H](O)[C@@]2(O)c3c(OC)cc(OC)cc3O[C@@]2(c2ccc(OC)cc2)[C@H]1c1ccccc1 | -21.1% [at 11.4 µM] | 
CO[C@@H]1CC=C2CCN3CCC4=C(CC(=O)OC4)[C@]23C1 | 11.3% | 
CN1C(=O)CCS(=O)(=O)[C@H]1c1ccc(Cl)cc1 | 2.23% | 
CC[C@H](CO)NC(=O)[C@@H]1C=C2c3cccc4c3c(cn4C)C[C@@H]2N(C)C1 | -11.5% | 
O=C(Oc1ccccc1)N1CCC[C@@]2(CCN(C(c3ccccc3)c3ccccc3)C2)C1 | -10.2% | 
N[C@@H](Cc1cc(Br)c(O)c(Br)c1)C(=O)O | -7.73% [at 11.4 µM] | 
COc1cc([C@@H](O)CN)ccc1O | -10.9% | 
O=c1[nH]c(=O)n(CCC2=CCCCC2)c(O)c1C=Nc1cccc(F)c1 | -22% | 
Cc1c([C@@H](C)[C@H]2NC[C@H](C)C[C@@H]2O)ccc2c1C[C@@H]1[C@H]2CC=C2C[C@@H](O)CC[C@@]21C | 2.85% [at 11.4 µM] | 
C[C@@H](C(=O)OC1C[C@H]2CC[C@@H](C1)N2C)c1ccc(Br)cc1 (some centres undefined) | 2% | 
Cc1ccc(NC(=[OH+])c2cc3ccccc3cc2O)c(C)c1.Cc1ccc(NC(=[OH+])c2cc3ccccc3cc2O)c(C)c1.[Ni] |  | 3.16 µM (active)
CC[C@H]1CN2CC[C@@H]1C[C@H]2[C@@H](O)c1ccnc2ccc(OC)cc12 | 6.12% [at 25.6 µM] | 
C=CCn1c(O)c(C(CC)=NC2CC2)c(=O)[nH]c1=O | -18.3% | 

SMILES | activity, negative = inhibition | AC50
C=C(C)CN1CC[C@@]23c4c5ccc(O)c4O[C@H]2c2[nH]c4ccccc4c2C[C@]3(O)[C@@H]1C5 | -16.9% | 
O=c1[nH]c(=O)n(CCc2ccc(F)cc2)c(O)c1C=NCCCN1CCOCC1 | -43.7% | 
O=C1C[C@@H](c2ccc(O)cc2)Oc2cc(O)cc(O)c21 | -29% [at 25.6 µM] | 
CNCCc1cnc[nH]1 | 4.83% | 
C1C[C@@H]2CN(CCCN3CCOCC3)[C@@H](C1)O2 | -4.7% [at 11.4 µM] | 
CC1=CC(=O)C2=C(C)C[C@@H](O)[C@@H]3[C@@H](OC(=O)[C@H]3C)[C@H]12 | -8.01% [at 25.6 µM] | 
CC[N+](CC)(CCCNC1=CC(=O)C(NCCC[N+](CC)(CC)Cc2ccccc2)=CC1=O)Cc1ccccc1 | 10.8% | 
CCOC(=O)c1c(NC(=O)C(c2ccccc2)c2ccccc2)sc2c1C1CCN2CC1 |  | 1.58 µM (active)
NC(N)=NC(=O)c1nc(Cl)c(N)nc1N | 12.1% | 
C[C@@H]1O[C@H](OC2[C@@H](O)[C@H](O)C(O)[C@H](O)[C@H]2O)[C@@H](N)C[C@@H]1N=C(N)C(=O)O (some centres undefined) | 0.868% [at 11.4 µM] | 
CC[N+](CC)(CCNC(=O)C(=O)NCC[N+](CC)(CC)Cc1ccccc1Cl)Cc1ccccc1Cl | -3.12% | 
O=C1C2CCN(CC2)C1(CO)CO | -2.93% [at 11.4 µM] | 0.0631 µM (active)
O=c1cccc2n1CC1CNC[C@H]2C1 | inactive | 
CC(=O)C1=C(O)[C@@H]2[C@@H]3c4c[nH]c5cccc(c45)C[C@@H]3C(C)(C)N2C1=O |  | 31.6 µM (active)
CC(C)CN1CCC2(CC1)CCN(S(C)(=O)=O)CC2 | -12.8% | 
CC1=NN(c2ccccc2)C(=O)[C@@H]1N=Nc1ccc([As](=O)(O)O)c(O)c1 |  | 3.16 µM (active)
O=P(O)(O)c1ccccc1 (tested in a mixture with another compound) | 0.15% [at 11.4 µM] | 
CCCN1CCO[C@@H]2c3cc(O)ccc3OC[C@@H]21 | -20.6% | 
CCN1C[C@]2(C)CC[C@H](OC)[C@@]34[C@@H]2[C@H](OC(C)=O)[C@]2(OCO[C@@]25C[C@@H](OC)[C@@H]2C[C@@]3(O)[C@H]5[C@@H]2OC)[C@H]14 | 2.84% [at 25.6 µM] | 
Oc1ccc2c3c1O[C@H]1c4[nH]c5ccccc5c4C[C@]4(O)[C@H](C2)N(CC2CC2)CC[C@@]314 |  | 25.1 µM (active)
COc1cc2cc(c1Cl)N(C)C(=O)C[C@H](OC(=O)C(C)C)[C@]1(C)O[C@@H]1[C@@H](C)[C@H]1C[C@](O)(NC(=O)O1)[C@@H](OC)/C=C\C=C(\C)C2 | 8.76% [at 11.4 µM] | 
